# Data published in PubChem BioAssay (Tox21).
# Records with an inconclusive call do not appear. Entries that show only a call come without a potency. The source made the active and inactive calls. The call rests on the fitted dose curve; in most records, active means well fitted cell-killing curve with a large enough effect in the repeat runs; inconclusive means weak or mixed curves, or effect the other way; inactive means flat fitted curve, though single readings scatter.
# Columns and labels:
# [1] = cAMP Responsive Elements (CRE) small molecule antagonists, cell-based qHTS assay: qHTS cell viability counter screen (AID 2060913); further: nearly all actives have a fitted effect of over 40% in size
# Summary of the method: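 CRE-bla HEK293T cells (2,000/well, 18 h) given compound plus NKH477 0.25 uM final for 3 h at 37C; viability counter-screen by CellTiter-Glo luminescence in same wells after 30 min.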
# [2] = cAMP Responsive Elements (CRE) small molecule agonists, cell-based qHTS assay: qHTS cell viability counter screen (AID 2060914);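 further: viability read after 3 h of compound exposure; nearly all actives have a fitted effect of over 50% in size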
# Summary of the method: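 CRE-bla HEK 293T cells, plated 18 h at 37 °C, were exposed to compounds for 3 h at 37 °C/5% CO2. Viability was then measured in the same wells by CellTiter-Glo luminescence after 30 min at room temperature.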
Compound,Potency [1],Potency [2]
O=S(=O)(O)c1cc(S(=O)(=O)O)c2c(N=Nc3ccccc3)c(O)ccc2c1,inactive,inactive
CC(=O)N[C@H]1[C@H]([C@H](O)[C@H](O)CO)OC(C(=O)O)=C[C@@H]1N=C(N)N,inactive,inactive
CC1=C2[C@H](/C=C(\C)C(=O)O)CC[C@@H](C)[C@H]2CC1,inactive,inactive
COc1cc(/C=C/c2ccccc2)oc(=O)c1,inactive,inactive
C#C[C@]1(O)CC[C@H]2[C@@H]3CCc4cc(OC)ccc4[C@H]3CC[C@@]21C,inactive,inactive
c1cnccn1,inactive,inactive
CCCc1ccccc1O,inactive,inactive
CCc1cccc(CC)c1NC(=O)C(=O)O,inactive,inactive
CC(=O)Oc1ccccc1C(=O)O,inactive,inactive
N=C(N)c1ccccc1,inactive,inactive
CCCCCCCCCCCCCC,inactive,inactive
CC(=O)/C=C/C1=C(C)CCCC1(C)C,inactive,inactive
Cc1nc2ccc(Cl)cc2[nH]1,inactive,inactive
CCOC(=O)[C@H](CCc1ccccc1)N[C@H]1CCc2ccccc2N(CC(=O)O)C1=O,inactive,inactive
COc1cc(Cl)ccc1Cl,inactive,inactive
CC(C)c1cccc(O)c1,inactive,inactive
O=[N+]([O-])c1ccc2[nH]ncc2c1,inactive,inactive
CC[C@H]1OC(=O)[C@H](C)[C@@H](O[C@H]2C[C@@](C)(OC)[C@@H](O)[C@H](C)O2)[C@H](C)[C@@H](O[C@@H]2O[C@H](C)C[C@H](N(C)C)[C@H]2O)[C@](C)(OC)C[C@@H](C)C(=O)[C@H](C)[C@@H](O)[C@]1(C)O,inactive,inactive
